Several values for one entry are separate records, joined by “and”; a condition that tells them apart may be missing. Identical values can stand only once. Screen size: about 34,000 compounds; about 290 (0.85%) showed an effect of 50% or more. The full list was thinned out, with strong results kept by preference.
Tested on: Plasmodium falciparum
Assay: Plasmodium falciparum sporozoite viability assay
Assay type: functional, organism-based
Parameters: scale not given: in the data most compounds retested in dose-response had high values

Row | SMILES | Percent Effect [%] | Percent Effect (10 mM as filed; unlikely as a test dose)
1 | Cc1nc(C)n(CC2CCCN2Cc2nc(-c3ccco3)no2)n1 (stereo not drawn) |  | -0.3641% and 0.04429% and -1.23%
2 | CC(=O)Nc1nc2c(s1)C1(CCN(C)CC1)Nc1ccccc1S2 | 12.96 | 
3 | CC1CCN(S(=O)(=O)NCc2ccccc2Cn2cccn2)CC1 | 3.533 | 
4 | Cc1ccc2c(c1)CN(C(=O)c1cnc(C)cn1)C(CN(C)C)CO2.Cl (stereo not drawn) | -2.552 | 
5 | CC(C)(C)n1ncc2c(=O)n(CC(=O)NCc3ccccc3Cl)cnc21 |  | 89.9% and 78.88%
6 | CN(C)C(=O)CN1CC[C@]2(CN(CC3CC3)C[C@H]2c2ccccc2)C1=O.O=C(O)C(F)(F)F | 2.654 | 
7 | Cn1cc(N2CCCC(NCc3cccc4c3OCCCO4)C2)cn1 (stereo not drawn) | 11.2 | 
8 | COc1ncnc(N(C)C)c1NC(=O)c1cscc1C | -11.09 | 
9 | Cc1nn(CC(C)C)c(N(C)C)c1CNCc1cccnc1N(C)C | 0 | 
10 | c1ccc2sc(N3CCCC4(CCOC4)C3)nc2c1 (stereo not drawn) |  | -44.73% and -22.63% and -45.78%
11 | Oc1nnc(-c2cccs2)c2sc(N3CCCCC3)nc12 |  | 6.59% and -1.953%
12 | Cn1cnc(-c2nc(C(=O)NC3CC3)c3ccccn23)c1 | 10.82 | 
13 | C1CCCN(CC2CCCN(Cc3noc(C4CC4)n3)C2)CC1 (stereo not drawn) | 3.026 | 
14 | CC(=O)N1CCOC(c2c(C(=O)NCCN(C)C)sc3ccccc23)C1 (stereo not drawn) | 3.684 | 
15 | Cc1nccn1CCCC(=O)N1CCCC(c2noc(C(C)C)n2)C1 (stereo not drawn) | 1.926 | 
16 | COc1ccc2c(c1)c(-c1nc(N(C)C)ncc1CN)cn2C | 23.78 | 
17 | CCc1ncnc2c1CCN(CCOC)CC2.O=C(O)C(F)(F)F | 8.757 | 
18 | CCN1CCN(c2ccc(CNC(=O)Cc3c(C)noc3C)cn2)CC1 | 9.727 | 
19 | CNC(=O)[C@@H]1CCO[C@@H]2CCN(CCc3ccccc3)C[C@H]21.O=C(O)C(F)(F)F | 14.59 | 
20 | Fc1cccc(Cc2cncc(C3CCCN3C3CCOCC3)n2)c1 (stereo not drawn) | -10.3 | 
21 | COc1ccc(CN2Cc3[nH]nc(C(=O)N(C)C)c3C2)cc1 | 11.47 | 
22 | Cc1ccc(CN2Cc3nccn3CC(Cn3cccn3)C2)s1.O=C(O)C(F)(F)F (stereo not drawn) | 14.89 | 
23 | Cc1ccccc1OCCCC(=O)NCC1CN(C)CCO1 (stereo not drawn) |  | 6.067% and -2.638% and -0.6996%
24 | Cc1ccc(NS(=O)(=O)c2cc3c(c(C(=O)O)c2)OCCO3)cc1F | 6.057 | 

Row | SMILES | Percent Effect [%] | Percent Effect (10 mM as filed; unlikely as a test dose)
25 | CN1CCN(c2ccc(NS(=O)(=O)c3ccc(Br)s3)cc2C(=O)O)CC1 | 4.745 | 
26 | Cn1cnc(S(=O)(=O)NCCCN2CCCCCC2=O)c1Cl | -2.417 | 
27 | COc1ccc(-c2ccnc(C3CCNCC3)c2)cc1.Cl | 12.14 | 
28 | Cc1cnn(CC2CN(Cc3nc4ccccc4nc3C)CCO2)c1 (stereo not drawn) | -7.63 | 
29 | Cc1cnn(CC2CN(Cc3nc4ccccc4s3)CCO2)c1 (stereo not drawn) |  | 55.85% and 70.99% and 46.92%
30 | CN1CCCC1c1ccnc(-c2ccccc2)n1 (stereo not drawn) | 8.44 | 
31 | Cc1nn(CC(C)C)c(N(C)C)c1CNCc1ccc2c(c1)OCO2 | -0.9874 | 
32 | COC(=O)CC1CCN(C(=O)Nc2ccc(-c3ccn[nH]3)cc2)C1 (stereo not drawn) |  | 84.64% and 84.71% and 100.4%
33 | Cc1nc(N2CCN(C(=O)c3ccccc3)CC2)c2cnn(C)c2n1 | -8.371 | 
34 | Cc1noc(CNc2ccc(C(=O)N3CCCC(C)C3)cc2C)n1 (stereo not drawn) |  | 12% and 12.75% and 4.849%
35 | Cc1cc(N2CCN(c3ccc(=O)[nH]n3)CC2)nc(-c2ccncc2)n1 | 8.684 | 
36 | CCCn1cc(C(=O)N2CCOC(c3nc(-c4cccs4)no3)C2)cn1 (stereo not drawn) |  | 42.39% and 34.52% and 29.79%
37 | c1cnc(-c2nc(CN3CCCC(N4CCCC4)C3)cs2)nc1 (stereo not drawn) | 5.451 | 
38 | NC(=O)N1CCC2(CC1)CC(=O)N(CC1CCCO1)c1ccccc12 (stereo not drawn) | 6.567 | 
39 | O=C(O)C(F)(F)F.O=C(c1ccncc1F)N1CC2CC1(C(=O)N1CCCC1)C2 | -2.014 | 
40 | Cc1ccnc(NC(=O)CSCc2cccnc2)c1 |  | 65.53% and 89.16%
41 | CC(C)N1c2sc(-c3ccsc3)nc2CC1C(=O)NC1CC1 (stereo not drawn) |  | 76.28% and 81.46%
42 | Cc1nc(NCc2cccc(F)c2)cc(C2CCNCC2)n1.Cl | 0.8951 | 
43 | COc1ccncc1NC(=O)c1[nH]nc(C(C)C)c1Br |  | 41.3% and 28.4%
44 | COCCOc1ccc(S(=O)(=O)Nc2cccnc2O)cc1C |  | -10.26% and -4.441%
45 | CN(CCc1ccccc1)Cc1c(C2CCNCC2)[nH]c2ncccc12.Cl | -0.2567 | 
46 | O=C(c1[nH]nc(C2CC2)c1Cl)N1CCCC1 |  | -32.9% and -32.97%
47 | Cc1nccn1C1CCCN(C(=O)c2ccc(-n3cccn3)nc2)C1 (stereo not drawn) | -4.8 | 
48 | NC(=O)Cn1cc(NC(=O)N2CCCC(O)C2)cn1 (stereo not drawn) | 9.794 | 

Row | SMILES | Percent Effect [%] | Percent Effect (10 mM as filed; unlikely as a test dose)
49 | O=C(O)C(F)(F)F.O=c1ccc2c(n1CC1CC1)CCC(NCc1cccs1)C2 (stereo not drawn) | 4.557 | 
50 | CCOC(=O)[C@@H]1[C@@H](O)C(=O)N(C)C12CCN(C(=O)c1ccco1)CC2 | 7.177 | 
51 | CN1CCN(C(=O)[C@H]2CC[C@@H]3[C@@H](CCN3Cc3nccs3)O2)CC1 | -3.61 | 
52 | CCn1ncc2c1C(COC)CN(Cc1ccc(F)cc1)C2.O=C(O)C(F)(F)F.O=C(O)C(F)(F)F (stereo not drawn) | 5.175 | 
53 | COc1cccc(O[C@H]2CCN(c3nc(C)cc(C)n3)CC[C@@H]2O)c1 | 11.61 | 
54 | Cc1cc(CN2CCN(C(=O)CCCc3nc(C(C)C)no3)CC2)on1 | 13.41 | 
55 | CC(C)(C)n1ncc2c1CCCC2NCc1ccc2ncccc2c1 (stereo not drawn) |  | 67.83% and 75.52%
56 | CCc1noc(CN(Cc2ccc3c(c2)OCO3)C2CCCC2)n1 |  | 55.13% and 62.45% and 59.26%
57 | Nc1cccc(C2CN(C(=O)CN3CCOCC3)CCO2)n1 (stereo not drawn) | 3.517 | 
58 | Cc1noc(C)c1CC(=O)N[C@@H]1CC[C@@H](Oc2ccccc2)[C@@H]1O | 3.978 | 
59 | COc1cc(CNCc2ccnc(N3CCCCC3)c2)cc(OC)c1 | 3.028 | 
60 | O=S(=O)(c1ccccc1)N1CCC[C@]2(C[C@H](OCC3CC3)CO2)C1 | -0.3567 | 
61 | Cc1cc2cc(C(=O)N[C@@H]3CC[C@@H](N4CCNC(=O)C4)[C@@H]3O)ccc2o1 | -1.506 | 
62 | c1cc(-c2nc(CN3CCc4c(ncn4C4CC4)C3)cs2)cs1 |  | 57.35% and 45.82% and 61.3%
63 | CC(O)CN1CCN(Cc2csc(-c3cnn(C)c3)n2)CC1 (stereo not drawn) | 8.176 | 
64 | Cc1nc(-c2nc(C(=O)N(C)C)c3ccccn23)cn1C(C)C |  | 38.79% and 23.46% and 42.96%
65 | CN(C)CCN1C(=O)CC[C@@H]2[C@H]1CCN2Cc1cccc(C#N)c1.O=C(O)C(F)(F)F.O=C(O)C(F)(F)F | -0.2577 | 
66 | Cc1csc(CNCC(C)c2nc3ccccc3o2)n1 (stereo not drawn) | 10.3 | 
67 | CC(=O)N1CCc2ncc(CNC(=O)C3CCC3)n2CC1 | -7.632 | 
68 | CSCCc1nc(C(C)C)nn1-c1ccncc1C |  | -19.09% and -18.73%
69 | O=C(NCCc1ccccc1)N1CCC(C2OCCO2)CC1 |  | 28.36% and 65.96%
70 | COC(=O)CSCc1noc(-c2ccc(Cl)cc2)n1 |  | 72.7% and 74.65%
71 | CN1CCN(C[C@@H]2OC[C@H]3CN(CCc4ccccc4)CC[C@H]32)CC1.O=C(O)C(F)(F)F.O=C(O)C(F)(F)F.O=C(O)C(F)(F)F | 9.359 | 
72 | Cc1ccc(-n2nnc(C(=O)NCC(F)(F)F)c2C2CC2)cc1 | -7.493 | 

Row | SMILES | Percent Effect [%] | Percent Effect (10 mM as filed; unlikely as a test dose)
73 | COCCOc1ncccc1NCc1nc2ccccc2n1C |  | 12.39% and -0.3581% and 11.74%
74 | COCCC(=O)N1CC[C@@H](N(C)C)[C@@H]1Cc1ccccc1 | -9.112 | 
75 | CCCN(C(=O)c1ccncc1)c1nc2c(s1)CCc1c-2cnn1C | 11.45 | 
76 | Cc1noc(C2CCCN(C(=O)c3ccc(N(C)C)nc3)C2)n1 (stereo not drawn) | 8.423 | 
77 | CN(Cc1ccoc1)c1ccc(-c2nccn2C)nn1 |  | -6.958% and -8.789%
78 | Cn1cnc2c1CCN(Cc1csc(-c3ccsc3)n1)C2 |  | 58.75% and 42.56% and 36.07%
79 | CCn1cc(NC(=O)NCCc2ccc3c(c2)OCCO3)cn1 | -0.8103 | 
80 | O=C(O)[C@@H]1CCN(C(=O)Cc2ccccn2)[C@@H]1c1ccc(F)cc1 | 2.558 | 
81 | O=C(c1ccc(OCC2CC2)nc1)N1CCCC(n2cccn2)C1 (stereo not drawn) | -19.18 | 
82 | CN(C)C(=O)CN1CCC2(CCN(S(C)(=O)=O)CC2)C1=O | 9.72 | 
83 | COC(=O)c1sc(NCc2ccc(N3CCC(O)CC3)c(F)c2)nc1Cl |  | -24.87% and -16.11% and -1.959%
84 | COc1ccc2cc(C3CN(C(=O)CN4CCCC4)CCO3)ccc2c1 (stereo not drawn) |  | 56.27% and 53.19% and 50.16%
85 | Cc1cc(C(=O)N2CCCC(C)C2)ccc1NCc1nc(C(C)C)no1 (stereo not drawn) |  | 54.84% and 44.37% and 61.2%
86 | CN1CCN(C(=O)[C@H]2C[C@H]3[C@H](CCN3Cc3nccs3)O2)CC1 | 0.9025 | 
87 | Cn1ccc(C(=O)NCc2cccc(CN3CCCC3)c2)cc1=O | 11.38 | 
88 | CNC(=O)c1ccc(C2CN(C(=O)COC)CCO2)nc1 (stereo not drawn) | -16.96 | 
89 | NC(=O)C1CN(c2ccc3cc(Br)ccc3n2)CCO1 (stereo not drawn) |  | 80.55% and 85.86%
90 | CC(=O)Nc1nc(C(=O)N2CCCC(c3cc(C)[nH]n3)C2)cs1 (stereo not drawn) | 3.993 | 
91 | CCN1CCCC1CNCc1cc2ccccc2[nH]c1=O (stereo not drawn) | 24.74 | 
92 | CCN(C(=O)c1cnc(-c2ccc3c(c2)OCO3)s1)C1CC1 |  | -15.93% and -34.81%
93 | Cc1cc(N2CCC3(CCCN(CCO)C3=O)C2)nc2cc(Cl)ccc12 (stereo not drawn) | -0.3581 | 

From ChEMBL document CHEMBL3988442, “University of Dundee, Small-Polar-MMV Screening Library” (2021)
